Where “and” joins values, the source holds several entries; their conditions need not be identical. Equal values may be shown once. Results filed as inconclusive are left out. Calls of active or inactive are those of the source. Calls follow the shape of the dose curve; as a rule, active = well fitted curve in the direction sought with a large enough effect; inconclusive = small, poorly fitted or top-dose-only effect, or another doubt; inactive = no such curve, though single readings can be large; an effect the other way counts as inactive or inconclusive.
Experiments:
HaCat [1] = assay: Cytotoxic Profiling of Annotated Libraries Using Quantitative High-Throughput Screening (AID 1296008); settings: Five cell lines viability, CellTiter-Glo ATP luminescence, 48-72 h; hits give low values; also: nearly all actives have a fitted effect of over 60% in size
Method in brief: (§1)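 Cytotoxicity was measured as CellTiter-Glo ATP luminescence, read after 10 min at room temperature. Compound treatment of the cells lasted 48 or 72 hr at 37 degrees Celsius in a qHTS format.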

KB-3-1 = assay: as above; settings: Five cell lines viability, CellTiter-Glo ATP luminescence, 48-72 h; max response: hits give low values
Method in brief: as §1

HACAT [2] = assay: qHTS assay to identify novel small-molecules to repurpose for Merkel cell carcinoma treatment (AID 1296009); settings: MCC and control cell lines, CellTiter-Glo viability, 72 h; at 44.8 µM (top of the series); also: nearly all actives have a fitted effect of over 60% in size
Method in brief: (§2)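 Cell viability measured by CellTiter-Glo following 72 hr compound treatment at 37 degree celsius, with NPC and MIPE libraries tested in 8- and 11-point concentration series.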

MCC-13 = assay: as above; settings: MCC and control cell lines, CellTiter-Glo viability, 72 h; series mostly up to 46 µM
Method in brief: as §2

MCC-26 = assay: as above; settings: MCC and control cell lines, CellTiter-Glo viability, 72 h; series mostly up to 46 µM
Method in brief: as §2

MKL-1 = assay: as above; settings: MCC and control cell lines, CellTiter-Glo viability, 72 h; series mostly up to 46 µM
Method in brief: as §2

MKL-2 = assay: as above; settings: MCC and control cell lines, CellTiter-Glo viability, 72 h; series mostly up to 46 µM
Method in brief: as §2

UISO = assay: as above; settings: MCC and control cell lines, CellTiter-Glo viability, 72 h; series mostly up to 46 µM
Method in brief: as §2

C33A = assay: Primary qHTS to identify gynecologic anti-cancer compounds using libraries of approved drugs and bioactive compounds (AID 1345084); settings: Gynecologic cancer cell panel viability, ATPlite luminescence, 48 h; series mostly up to 57.5 µM; also: nearly all actives have a fitted effect of over 55% in size; also: potency is read from the fitted curve at half-maximal effect
Method in brief: (§3)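 Five-concentration response, 48 h; readout is ATP-driven luciferase luminescence.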

Es-2 = assay: as above; settings: Gynecologic cancer cell panel viability, ATPlite luminescence, 48 h; series mostly up to 57.5 µM
Method in brief: as §3

HeLa = assay: as above; settings: Gynecologic cancer cell panel viability, ATPlite luminescence, 48 h; series mostly up to 57.5 µM
Method in brief: as §3

JEG-3 = assay: as above; settings: Gynecologic cancer cell panel viability, ATPlite luminescence, 48 h; series mostly up to 57.5 µM
Method in brief: as §3

NIH3T3 [3] = assay: Cytotoxic Profiling of Annotated Libraries Using Quantitative High-Throughput Screening (AID 1296008); settings: Five cell lines viability, CellTiter-Glo ATP luminescence, 48-72 h; max response: hits give low values; also: nearly all actives have a fitted effect of over 60% in size
Method in brief: as §1

CASKI = assay: Primary qHTS to identify gynecologic anti-cancer compounds using libraries of approved drugs and bioactive compounds (AID 1345084); settings: Gynecologic cancer cell panel viability, ATPlite luminescence, 48 h; series mostly up to 57.5 µM; also: nearly all actives have a fitted effect of over 55% in size; also: potency is read from the fitted curve at half-maximal effect
Method in brief: as §3

Hek293T = assay: as above; settings: Gynecologic cancer cell panel viability, ATPlite luminescence, 48 h, control line for the selectivity index; series mostly up to 57.5 µM
Method in brief: as §3

OV90 = assay: as above; settings: Gynecologic cancer cell panel viability, ATPlite luminescence, 48 h; series mostly up to 57.5 µM
Method in brief: as §3

PA-1 = assay: as above; settings: Gynecologic cancer cell panel viability, ATPlite luminescence, 48 h; series mostly up to 57.5 µM
Method in brief: as §3

NIH3T3 [4] = assay: qHTS assay to identify novel small-molecules to repurpose for Merkel cell carcinoma treatment (AID 1296009); settings: MCC and control cell lines, CellTiter-Glo viability, 72 h; at 44.8 µM (top of the series); also: nearly all actives have a fitted effect of over 60% in size
Method in brief: as §2
% is scaled to controls: 0 for no effect and ±100 for the full control effect.

CC(=O)Oc1cccc2c1C(=O)c1c(OC(C)=O)cc(C(=O)O)cc1C2=O
inactive: outcome (HaCat [1]) | max response (KB-3-1) -2.72% | outcome (HACAT [2]) | outcome (MCC-13) | outcome (MCC-26) | outcome (MKL-1) | outcome (MKL-2) | outcome (UISO) | Potency (C33A) | Potency (Es-2) | Potency (HeLa) | Potency (JEG-3)

O=C1NCCN1c1ncc([N+](=O)[O-])s1
inactive: max response (KB-3-1) 1.83%

CC(=O)N[C@@H]1C(O[C@H]2O[C@H](C(=O)O)C(O)[C@H](O)[C@H]2O)[C@H](O)[C@@H](CO)O[C@H]1O[C@@H]1C(C(=O)O)O[C@@H](O[C@H]2[C@H](O)[C@@H](CO)OC(O)[C@@H]2NC(C)=O)[C@H](O)[C@H]1O (some centres undefined)
inactive: max response (KB-3-1) -7.66%

CC1(C)[C@@H]2CC[C@@]1(C)[C@H](OC(=O)CSC#N)C2
inactive: max response (KB-3-1) 3.19%

COc1ccc2nc(NC(=O)Nc3ccccc3)sc2c1
active: Potency (CASKI) 12.6 µM | Potency (Es-2) 8.91 µM | Potency (Hek293T) 14.1 µM | Potency (JEG-3) 20 µM | Potency (OV90) 22.4 µM | Potency (PA-1) 25.1 µM
inactive: outcome (HaCat [1]) | max response (KB-3-1) 36.1% | max response (NIH3T3 [3]) -17.1% | outcome (HACAT [2]) | outcome (MCC-13) | outcome (MCC-26) | outcome (MKL-1) | outcome (MKL-2) | outcome (UISO)

CC(C)(C)c1ccc(CN2CCN(C(c3ccccc3)c3ccc(Cl)cc3)CC2)cc1 (centres undefined)
inactive: outcome (HaCat [1]) | max response (KB-3-1) 1.38% and -2.29% | outcome (NIH3T3 [3]) | outcome (HACAT [2]) | outcome (NIH3T3 [4]) | Potency (C33A) | Potency (CASKI) | Potency (Es-2) | Potency (HeLa) | Potency (Hek293T) | Potency (JEG-3) | Potency (OV90) | Potency (PA-1)

CCC(Oc1ccccc1)C(=O)N[C@@H]1C(=O)N2[C@@H]1SC(C)(C)[C@@H]2C(=O)O (some centres undefined)
inactive: max response (KB-3-1) 9.51%

Reference: PubChem BioAssay (NCATS)
